Compound activity (PubChem BioAssay)
Only some compounds are listed: those with a hit (about 3.5% of all), similar ones and a draw of the others.
GPR151 activ: activators of human GPR151, primary screen, cell-based, PathHunter beta-arrestin, luminescence; G-protein coupled receptor 151 (Homo sapiens), Q8TDV0; PathHunter beta-arrestin GPR151 cells; activation, % at 11.2 µM; 650,000 compounds, 1% hits; AID 1508602, 2020; in the data active = activation above about 4.9%;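 note: 0% = median of compound wells and 100% = cells with positive control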
TEAD-YAP inh: TEAD-YAP interaction inhibition, primary screen, TEAD-YAP interaction inhibitor project, luminescence, HEK-TIYL cells; TEAD-Gal4/YAP UAS-luciferase luminescence; inhibition, % at 9.12 µM; 640,000 compounds, 1.4% hits; AID 1259422, 2018; in the data active = inhibition above about 32%;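 note: 0% = median of test compound wells and 100% = reference inhibitor wells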
FBW7 act: FBW7 E3 ligase activators, primary screen, biochemical, AlphaScreen, human; normalized activity (activation), % at 26.1 µM; 650,000 compounds, 0.13% hits; F-box/WD repeat-containing protein 7 (Homo sapiens), Q969H0; AlphaScreen FBW7–phospho-cyclin E peptide binding, activator screen; in the data active = normalized activity above about 1.9%;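 note: purified mutant Fbw7 with reduced substrate affinity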
MITF inh: MITF inhibitors, primary screen, biochemical, AlphaScreen, human; inhibition, % at 2.6 µM; AID 1259374, 2018; AlphaScreen MITF homodimerization, bead proximity signal; 650,000 compounds, 0.91% hits; in the data active = inhibition above about 50%;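 note: 0% = vehicle wells with protein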
Target sequence (O75030 whole entry, looked up): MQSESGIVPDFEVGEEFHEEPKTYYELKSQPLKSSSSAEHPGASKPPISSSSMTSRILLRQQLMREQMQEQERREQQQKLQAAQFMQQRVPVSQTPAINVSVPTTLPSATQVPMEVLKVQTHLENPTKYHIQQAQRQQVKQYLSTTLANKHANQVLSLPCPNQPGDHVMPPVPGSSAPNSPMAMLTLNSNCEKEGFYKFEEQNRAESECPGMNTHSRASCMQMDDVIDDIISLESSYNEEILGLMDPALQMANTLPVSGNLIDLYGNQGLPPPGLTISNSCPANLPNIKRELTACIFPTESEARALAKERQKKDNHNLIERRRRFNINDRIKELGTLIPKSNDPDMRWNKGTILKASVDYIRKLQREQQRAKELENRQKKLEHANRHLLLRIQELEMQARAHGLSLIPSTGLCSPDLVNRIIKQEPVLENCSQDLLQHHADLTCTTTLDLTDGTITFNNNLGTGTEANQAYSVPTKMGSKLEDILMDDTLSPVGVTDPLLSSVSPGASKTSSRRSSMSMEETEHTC
Numbers without * were called inactive.

SMILES | GPR151 activ | TEAD-YAP inh | FBW7 act | MITF inh
Cc1cnc(Nc2ccc(N3CCOCC3)cc2)nc1NCCOc1ccccc1 | 2.8 | 47.9* | 0.0 | 14.2
CCOc1ccc(-c2c[n+]3c(n2Cc2ccccc2)SCCC3)cc1 | 0.3 | 66.8* | 0.0 | 4.8
Nc1ccc(-c2nc3cc(Cc4ccc5oc(-c6ccc(N)cc6)nc5c4)ccc3o2)cc1 | 0.6 | -0.9 | 0.1 | -5.5
C=CCN1C(=O)/C(=C/c2ccc(OCc3cccc(C(=O)O)c3)cc2)C(=O)NC1=S | -9.8 | 78.8* | -0.2 | -2.4
CC(=O)Oc1cccc(N2Cc3ccccc3C2=O)c1 | -4.5 | 73.0* | -0.1 | -1.8
COc1cc(SC)ccc1C(=O)Nc1nc2ccc(S(C)(=O)=O)cc2s1 | -1.1 | 46.5* | 0.1 | 5.4
CC(C)N(CCNc1nc(Nc2ccc(-n3ccnc3)cc2)nc2c1ncn2-c1ccccc1)C(C)C | 1.8 | 33.9* | -0.2 | 7.8
CCCOc1cccc(C(=O)N2N=C(C(F)F)CC2(O)C(F)F)c1 (configuration not stated) | 0.5 | 2.2 | 0.3 | 24.6
Nc1ccc(S(=O)(=O)NNC(=O)C(=O)NNc2ccccn2)cc1 | -0.6 | -3.8 | -0.2 | 44.5
CCN(CC)CCN(C)Cc1cc(OC)c(OC)cc1OC | -0.2 | -0.9 | -0.2 | 1.9
O=C(N/N=C1\CCSC1)C(c1ccccc1)c1ccccc1 | -0.5 | -2.1 | -0.1 | 11.8
CCOc1ccc(-n2nc(C(=O)NCCCN3CCCCC3CC)c3ccccc3c2=O)cc1 (configuration not stated) | -0.8 | -0.7 | 0.0 | 5.2
COc1ccc(C(CNC(=O)c2ccc(Cl)cc2)N2CCN(C)CC2)cc1 (configuration not stated) | -0.6 | 3.8 | -0.1 | -1.4
CCCN(CCC)CCCNC(=O)C(=O)Nc1ccc(C)cc1 | 0.0 | 2.6 | 0.2 | 5.2
COc1ccc(C(=O)n2nc(N)c3cc4cc(OC)ccc4nc32)cc1 | -0.8 | 44.2* | 0.1 | -2.1
O=C(O)c1cc(N2C(=O)C3CC=CCC3C2=O)ccc1N1CCOCC1 (configuration not stated) | 0.1 | 11.3 | 2.0* | 6.8
Cc1cc(C)nc(N2CCC(N(Cc3cccnc3)S(C)(=O)=O)CC2)n1 | 0.1 | 16.1 | 0.1 | 6.0
CS(=O)(=O)c1cncnc1C1CCCN(C(=O)N2CCCC2)C1 (configuration not stated) | -1.0 | -11.2 | 0.0 | 6.3
CCn1c2ccccc2n2cc(-c3ccc(Br)cc3)nc12 | 2.9 | -12.0 | 2.3* | -11.4
COc1cc(Nc2nccn3c(-c4cccs4)cnc23)cc(OC)c1OC | 0.4 | 0.2 | 0.0 | -6.3
CCc1ccc2oc(-c3cc(N)ccc3O)nc2c1 | -3.8 | 38.2* | 0.6 | 2.1
CCC(=O)Nc1ccc(-c2nc3ccccc3s2)cc1 | -8.3 | 84.5* | 0.1 | 19.8
COc1cc(Nc2ncnc3c2nc(Nc2cc(OC)c(OC)c(OC)c2)n3C(C)C)cc(OC)c1OC | 0.1 | -5.2 | 0.0 | -4.2
Cc1nc2ccc(-c3cnn(-c4cccc(N5CCOCC5)c4)c3)cc2c(=O)n1C | 0.1 | 87.1* | -0.3 | 7.5
O=C1CC(c2ccc(Br)cc2)=NO1 | -0.4 | -7.8 | 0.1 | 19.0
SMILES | GPR151 activ | TEAD-YAP inh | FBW7 act | MITF inh
CC1CCN(C(c2ccncc2)c2ccc3cccnc3c2O)CC1 (configuration not stated) | -2.6 | 20.0 | -0.4 | 89.2*
O=C(COc1ccc(Cl)cc1Cl)Nc1cccc(O)c1 | -0.7 | 71.5* | 0.1 | 15.0
COCCNC(=S)N/N=C/c1ccc(O)c(O)c1O | 0.2 | 5.2 | -1.2 | 107.4*
Clc1ccc(CSc2nn3cnnc3s2)cc1 | -0.6 | 53.4* | 0.1 | 16.1
Cc1cc(C)nc(N/N=C/c2sc(N3CCOCC3)nc2-c2ccccc2)n1 | 1.8 | 45.8* | -0.2 | 5.1
COc1ccc(N2C(=O)CC(Sc3nc(C)c4ccccc4n3)C2=O)cc1 (configuration not stated) | -0.2 | 53.0* | 0.7 | -3.9
O=C(c1ccc(Oc2ccc([N+](=O)[O-])cc2)cc1)N1CCCC1 | -1.0 | 8.6 | -0.1 | 8.0
CCOC(=O)c1ccccc1NC(=O)Cn1c(-c2nonc2N)nc2ccccc21 | 0.4 | 52.0* | 0.0 | 2.2
Cc1ccc(CN(C)C(=O)CC2C(=O)NCCN2Cc2c(F)cccc2Cl)o1 (configuration not stated) | -0.9 | -7.6 | 0.0 | -19.2
C/C(N)=C(/C#N)C(=O)CSc1ccc(C)c(C)c1 | -1.2 | 36.2* | 0.1 | -3.1
O=[N+]([O-])c1ccc(Oc2ccc(S(=O)(=O)Nc3ccc4c(c3)OCCO4)cc2)cc1 | 1.1 | 43.4* | -0.1 | -15.9
O=C(CC1C(=O)N(c2ccc(Cl)cc2)C(=S)N1CCc1ccc(Cl)cc1)Nc1ccc(F)cc1 (configuration not stated) | -1.0 | -11.1 | 2.0* | 20.6
FC(F)(F)c1ccc(-c2cnnc(N3CCCCCC3)n2)cc1 | -0.4 | 6.8 | -0.1 | 2.4
CCOc1cc(N2CCOCC2)c(OCC)cc1NC(=O)c1cc(Cl)c(Cl)cc1C(=O)O | -1.0 | 17.9 | -0.2 | 69.8*
COCC(=O)N1CCN(Cc2nnnn2-c2ccc(C)cc2)CC1 | -0.4 | 8.3 | 0.2 | -7.6
COC(F)(C(=O)Nc1ccccc1C(C)C)C(F)(F)F (configuration not stated) | 0.0 | 1.2 | 0.0 | 2.6
O=C(CCCc1ccccc1)c1ccc2c(c1)OCCO2 | -3.8 | 90.7* | 0.1 | 6.7
Nc1nccc(-c2ccc3nc(C4COc5ccc(F)cc5C4)[nH]c3c2)n1 (configuration not stated) | -1.1 | 42.9* | 0.0 | 2.2
COc1cc(NC(=O)CCS(=O)(=O)c2ccc3c(c2)OCC(=O)N3)cc(OC)c1 | -1.0 | -5.1 | -0.2 | -4.2
N#Cc1ccsc1NC(=O)c1cccc2ccccc12 | 0.8 | 47.4* | 0.5 | -4.8
COc1cc(OC)cc(C(=O)N2CCN(Cc3cccc(Oc4ccccc4)c3)CC2)c1 | 2.1 | -3.0 | -0.1 | 37.3
Cc1cccc(C)c1NC(=O)c1cc2c(=O)n3ccccc3nc2n1C | 0.8 | 36.6* | 0.3 | -8.7
CCCCN(C1CCS(=O)(=O)C1)S(=O)(=O)c1ccc2ccccc2c1 (configuration not stated) | 0.4 | 8.7 | 0.1 | 7.9
O=C1CCCN1CCn1cnc2c(Nc3ccc(N4CCOCC4)cc3)nc(Nc3ccc(N4CCOCC4)cc3)nc21 | 2.8 | -2.7 | 0.3 | 20.6
COc1ccc(CCNC(=O)CSc2ccc3nnc(-c4ccccc4)n3n2)cc1OC | 2.6 | 18.1 | 2.7* | 14.3
SMILES | GPR151 activ | TEAD-YAP inh | FBW7 act | MITF inh
Cc1c(/C=C/c2nc3ccccc3s2)cc(C#N)n1C | -2.9 | 73.0* | 0.3 | 18.8
COc1cc(NC(=O)c2cccc(-n3cc(Nc4nc5ccccc5[nH]4)cn3)c2)cc(OC)c1OC | 1.0 | 33.7* | 0.4 | 7.8
COc1cc(/C=N/NC(=O)Cn2c(-c3nonc3N)nc3ccccc32)ccc1O | -0.4 | 45.1* | -0.2 | 6.3
Cc1ccc(C(=O)Oc2ccc(-c3nc4ccc(C)cc4s3)cc2)cc1 | -1.0 | 38.6* | 0.0 | -5.1
COc1ccc(N(C)S(=O)(=O)c2cccc3cccnc23)c(OC)c1 | -0.3 | 39.0* | -0.1 | -10.2
N#Cc1ccc(OCC(=O)OCC(=O)NCc2ccco2)cc1 | -1.1 | 4.1 | -0.1 | 3.4
